Assay outcomes from PubChem BioAssay.
Most compounds without a hit are left out; they make up all but 11% or so of the library.
NS1 function inh = blocks influenza NS1 protein function. Potency, µM (highest dose often 46.1 µM), inactives show top-dose activity, positive = more growth. 270,000 compounds, 0.4% hits. AID 2326; calls by dose curve; note: actives are rising curves; nearly all actives have a fitted effect of over 50% in size
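Growth recovery, yeast-based: influenza A NS1 expressed in S. cerevisiae causes slow growth, and suppressors are detected by OD600. The parent strain without NS1 is used as positive control.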
VACV Venus inh = inhibitors of vaccinia virus (Venus reporter); Vaccinia virus Venus reporter expression, fluorescence; Potency, µM (series often up to 36.5 µM), for inactives: top-dose activity change, negative = inhibition, usual class: inhibitors; 330,000 compounds, 0.46% hits; AID 720580; calls by dose curve; tested in A549 cells; note: % is set by controls: 0 for no effect and ±100 for the full control effect; nearly all actives have a fitted effect of over 30% in size
Pf growth 48h = inhibits P. falciparum growth in the first generation, 48 h; P. falciparum luciferase growth in erythrocytes, 48 h; Potency, µM (top dose mostly 28.7 µM), for inactives: at the highest dose activity change, negative = inhibition, hits mostly inhibitors; 310,000 compounds, 5.9% hits; AID 504832; note: % is set by controls: 0 for no effect and ±100 for the full control effect
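Luciferase-expressing parasites in RBCs, 2% Hct / 0.1% parasitemia final; RPMI 1640 + 0.5% Albumax; 37 C, 5% CO2, one generation; luminescence read-out, lower signal = inhibition.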
HCV inhibitor = inhibitors of hepatitis C virus infection; Huh7.5.1 HCVcc-Cre infection, luciferase reporter, 44 h; Potency, µM (series often up to 41.8 µM), inactives show top-dose activity change, negative = inhibition, hits mostly inhibitors; 340,000 compounds, 3.4% hits; AID 651820; note: % is set by controls: 0 for no effect and ±100 for the full control effect
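A cell-based infection assay in which seeded cells (1,000 per well) receive test compound after 4 h, are inoculated with HCVcc-Cre at approximately 0.5 moi, and are incubated 44 h before luminescence detection.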
Pf growth 96h = P. falciparum growth inhibition at 96 hour, primary screen for plastid delayed-death inhibitors. P. falciparum luciferase reporter growth, 96 h. Potency, µM (series often up to 28.7 µM), inactives show top-dose activity change, negative = inhibition, most hits filed as inhibitors. 320,000 compounds, 6.9% hits; note: % is set by controls: 0 for no effect and ±100 for the full control effect
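Delayed-death screen, second-generation endpoint: infected erythrocytes, 2% hematocrit, 0.05% parasitemia final; 96 hours at 37 C, 5% CO2; luciferase detection reagent; luminescence decrease equals reduced growth.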
VACV mCherry inh = inhibitors of vaccinia virus infection (mCherry reporter signal) | AID 720579 | Vaccinia virus mCherry reporter infection, fluorescence | Potency, µM (series often up to 36.5 µM), for the others: top-dose activity change, negative = inhibition, most hits filed as inhibitors | 310,000 compounds, 0.63% hits; calls by dose curve; tested in A549 cells; note: % is set by controls: 0 for no effect and ±100 for the full control effect; nearly all actives have a fitted effect of over 35% in size
Active calls of the source: *; i = inactive; u = inconclusive; x = no result given; ! = not confirmed by another sample; [ ] = remark or other dose. Unless noted, calls come from the whole dose curve; as a rule, active = well fitted inhibition curve with a large enough effect; inconclusive = small, poorly fitted or top-dose-only effect, or another doubt; inactive = no such curve, though single readings can be large or run the other way. Potency is the fitted concentration of half-maximal effect.

SMILES	NS1 function inh	VACV Venus inh	Pf growth 48h	HCV inhibitor	Pf growth 96h	VACV mCherry inh
CCOn1c(=O)c(-c2ccc(F)cc2)[n+]([O-])c2ccccc21	0.7%	x	32.0%	6.6%	0.0%	x
CCCC(=O)N(c1ccc(OC)cc1)C1C=CS(=O)(=O)C1 (stereo unspecified)	-1.2%	-1.5%	0.4%	17.9%	-7.4%	-11.5%
CCCCn1c(N)c(N(CCOC)C(=O)c2cc(S(=O)(=O)N3CCOCC3)ccc2F)c(=O)[nH]c1=O	x	-14.7%	26.5%	1.0%	-5.2%	i
O=C(Nc1ccc(-c2noc(CCc3ccccc3)n2)cc1)c1cccnc1	-5.8%	u	u	11.2µM*	26.9%	x
CC(C)(C)c1ccc(Cn2c(Cc3ccccc3)nc3ccccc32)cc1	x	-2.3%	x	x	x	-22.5%
COc1ccc(/C=N/c2oc(C)c(C)c2C#N)c(OC)c1	1.5%	-7.6%	-8.8%	0.7%	11.7µM*	-23.1%
CC1=CC(C)(C)Nc2ccc(OC(=O)CCN3C(=O)c4ccccc4C3=O)cc21	-15.8%	71.6%	13.1µM*	u	6.3%	-4.8%
Cn1c2c(c(=O)n(C)c1=O)C(c1cc(Br)ccc1F)CC(=O)N2 (stereo unspecified)	x	6.9%	x	x	x	18.4%
CCn1cc(C2=NCCO2)c2ccccc21	-8.2%	u	x	u	11.0%	10µM*
CCC(=O)N/N=C/c1ccc(-c2ccc(Cl)cc2)o1	-3.4%	-6.4%	50.6%	-16.3%	u	-5.7%
O=C(Nc1ccc(Nc2ccccc2)cc1)c1cc([N+](=O)[O-])ccc1Cl	18.0%	x	u	11.2µM*	u	x
O=C1C2C3C=CC(C4CC34)C2C(=O)N1/N=C/c1ccc(-c2ccc(F)cc2[N+](=O)[O-])o1 (stereo unspecified)	-1.5%	u	x	u	4.65µM*	u
COc1ccc(S(=O)(=O)N(C)C[C@H]2Oc3c(NC(=O)Nc4ccc(C(F)(F)F)cc4)cccc3C(=O)N([C@H](C)CO)C[C@@H]2C)cc1	x	10µM*	x	u	x	u
Cc1c(OCC(=O)NCc2ccncc2)ccc2c3c(c(=O)oc12)CCC3	-14.3%	x	u	3.1%	13.1µM*	x
COc1cc(O)c(C(CC(=O)N2CCN(c3ccccc3)CC2)c2ccc3c(c2)OCO3)c(OC)c1 (stereo unspecified)	-30.6%	-27.7%	u	u	u	u
CCCc1cc(=O)[nH]c2nnc(SC(C)CC)n12 (stereo unspecified)	x	-18.0%	x	x	x	-7.7%
Cc1nc2c(c(=O)n1CCC1=CCCCC1)c1nc3ccccc3nc1n2/N=C/c1ccccc1	-2.3%	x	x	-9.8%	-6.0%	x
CCOc1cc(C#N)c(NC(=O)c2ccc(OC)c(S(=O)(=O)N3CCCC3)c2)cc1OCC	x	5.8%	x	x	x	15.2%
Cc1ccc(N(CC(=O)Nc2ccccc2C(=O)NCc2ccco2)S(=O)(=O)c2ccccc2)cc1C	u	-14.9%	10.4µM*	u	x	-2.3%
CC(C)(C)OC(=O)N1CCC(c2c(C(=O)N3CCN(C(=O)c4ccco4)CC3)cnn2-c2ccc(F)cc2F)CC1	-5.1%	-12.7%	9.28µM*	11.0%	49.7%	-13.1%
O=S(=O)(c1cccc(C(F)(F)F)c1)N1CCN(C(=S)NC2CC2)CC1	5.4%	5.9%	u	10.8%	u	-8.7%
CC1(C)C(=Cc2ccccc2)C(=O)c2ccccc21	x	-16.7%	x	x	x	u
COc1cccc(-c2nnc(SCC(=O)OC(C)C)n2Cc2ccco2)c1	-45.3%	-15.0%	-3.3%	9.9%	7.38µM*	i
CC(=O)c1ccc(OC(C)C)c(Cc2c(O)[nH]c(=S)[nH]c2=O)c1	1.7%	x	4.3%	-4.3%	u	x
CCN(CC)C(=O)CC(c1cc(OC)c(OC)c(OC)c1)c1c(O)cc(OC)cc1OC (stereo unspecified)	2.1%	-8.0%	u	5.5%	u	i
SMILES	NS1 function inh	VACV Venus inh	Pf growth 48h	HCV inhibitor	Pf growth 96h	VACV mCherry inh
Cc1ccc(NC(=O)C(NC2CCCC2)c2ccccc2)cc1Cl (stereo unspecified)	x	-8.1%	13.1µM*	-14.1%	11.7µM*	-0.3%
Clc1ccc(Cn2c(CN3CCCC3)nc3ccccc32)cc1	1.9%	x	u	-6.9%[8.37 µM]	4.05µM*!	x
COc1ccccc1N1CCN(C(=O)Nc2cccc(Cl)c2)CC1	-11.5%	x	x	9.8%	-19.5%	x
Cc1cc(C(=O)CCl)c(C)n1Cc1ccco1	x	0.7%	15.8%	u	197.0%	-10.5%
CNC[C@@H](CC1CCCCC1)NC[C@H](CC(C)C)NCCc1cccc(C(F)(F)F)c1	u	u	u	u	1.85µM*	14.1µM*
COc1ccc(OC)c(NC(=O)c2cccc(NC(=O)c3ccccc3)c2)c1	-10.0%	-24.2%	21.5%	10µM*	223.4%	1.3%
CN(Cc1ccccc1F)c1nc(-c2cccnc2)nc2ccccc12	-52.8%	-21.5%	u	u	u	-7.5%
